Active and inactive are the calls of the source. How the source made its calls: active means hit-call score of the fitted dose curve at least 0.9, where 1 is the maximum; inactive means score below 0.9.

A short description of experiment [1]: APR_HepG2_CellCycleArrest_1hr: Apredica 1-hour HepG2 Assay for Cell Cycle Arrest (AID 2282666). As to conditions: high-content imaging, actives raise or lower the signal. In a few lines: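 Cell cycle arrest scored from nuclear DNA content (Hoechst 33342) using high-content imaging of fixed HepG2 cells after 1 h treatment across 0.39–200 uM, in duplicate. Gain or loss fitted relative to 0.5% DMSO.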

The nature of experiment [2]: APR_HepG2_CellLoss_1hr: Apredica 1-hour HepG2 Assay for Cell Loss (AID 2282668).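 Further: curves fitted both ways against DMSO so gain or loss of cells counts.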 The note with it: high-content imaging. Summed up:
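Cell number comes from high-content imaging of Hoechst-labelled nuclei in fixed HepG2 cells. Cells were exposed for 1 h to ten concentrations from 0.39 to 200 uM in 0.5% DMSO. Gain or loss was fitted against DMSO controls.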

The nature of experiment [3]: APR_HepG2_MicrotubuleCSK_1hr: Apredica 1-hour HepG2 Assay for Microtubule CSK Stabilty (AID 2282669). The note with it: HepG2 microtubule cytoskeleton imaging, actives raise or lower the signal. In a few lines: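 Alpha-tubulin immunofluorescence, imaged by automated high-content microscopy with Hoechst nuclear segmentation, measured cytoskeletal change after 1 h dosing of HepG2 at 0.39–200 uM in 0.5% DMSO. Activity fitted in both directions relative to DMSO.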

Experiment [4] in a line: APR_HepG2_P-H2AX_1hr: Apredica 1-hour HepG2 Assay for H2AX Phosphorylation (AID 2282673). As to conditions: high-content imaging, actives raise or lower the signal. Summed up: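 Phospho-H2A.x immunofluorescence (1:200, FITC secondary) plus Hoechst nuclear stain, quantified by high-content imaging in HepG2 after 1 hr compound exposure. Ten concentrations, 0.39 to 200 uM, in duplicate with 0.5% DMSO; fit both directions against DMSO.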

A short description of experiment [5]: APR_HepG2_MitoMembPot_1hr: Apredica 1-hour HepG2 Assay for Mitochondrial Membrane Potential (AID 2282675). The note with it: imaging, actives raise or lower the signal. In a few lines: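 Mitochondrial membrane potential read as MitoTracker Red CMXRos intensity by automated imaging of fixed HepG2 cells. Dye at 250 nM for 30 min pre-fixation; compounds 0.39 to 200 uM for 1 hour, duplicate wells, 0.5% DMSO.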

The nature of experiment [6]: APR_HepG2_CellCycleArrest_24hr: Apredica 24-hour HepG2 Assay for Cell Cycle Arrest (AID 2282905).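 Further: cell cycle arrest scored as ratio of 2N to 4N nuclear DNA content.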 As to conditions: imaging, actives raise or lower the signal. Summed up:
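Step one: dose HepG2 with test compounds, 0.39–200 uM, 0.5% DMSO, 24 hr. Step two: fix, permeabilize, stain nuclei with Hoechst 33342. Step three: image six fields per well at 20x, quantify DNA content, fit bidirectionally relative to DMSO.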

Experiment [7] in a line: APR_HepG2_StressKinase_1hr: Apredica 1-hour HepG2 Assay for Stress Kinase (AID 2282906). As to conditions: HepG2 stress kinase (phospho-c-Jun) imaging, actives raise or lower the signal. In a few lines:
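High-content imaging of phospho-c-Jun immunostaining (with Hoechst nuclear identification) after a 1 h exposure of HepG2 cells to 10 concentrations from 0.39 to 200 uM, final DMSO 0.5%. Fitted bidirectionally against DMSO.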

Experiment [8] in a line: APR_HepG2_NuclearSize_24hr: Apredica 24-hour HepG2 Assay for Nuclear Size (AID 2282907). As to conditions: high-content imaging, actives raise or lower the signal. In a few lines: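 After fixation and permeabilization, 24-hr-treated HepG2 cells were stained with Hoechst 33342 and imaged on an ArrayScan (20x). Doses spanned 0.39–200 uM in duplicate. Nuclear diameter changes in either direction were fitted relative to 0.5% DMSO controls.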

Experiment [9] in a line: APR_HepG2_CellLoss_24hr: Apredica 24-hour HepG2 Assay for Cell Loss (AID 2282908).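 On AC50: fit in both directions so a hit may be cell loss or gain.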 As to conditions: high-content imaging. Summed up: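 Duplicate wells received compound at ten concentrations (0.39–200 uM; final DMSO 0.5% v/v). After fixation with formaldehyde, nuclei stained with Hoechst 33342 were imaged at 20x. Loss or gain of cell count was fitted relative to DMSO controls.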

Experiment [10] can be described thus: APR_HepG2_MicrotubuleCSK_24hr: Apredica 24-hour HepG2 Assay for Microtubule CSK Stabilty (AID 2282909). As to conditions: HepG2 microtubule cytoskeleton imaging, actives raise or lower the signal. In a few lines: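 Microtubule stability is scored from tubulin immunofluorescence in fixed HepG2 cells imaged at 20x. Cells receive ten compound concentrations up to 200 uM for 24 h; taxol and DMSO serve as positive and negative controls.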

Experiment [11] is described as follows: APR_HepG2_MitoticArrest_24hr: Apredica 24-hour HepG2 Assay for Mitotic Arrest (AID 2282910). The note with it: high-content imaging, actives raise or lower the signal. In a few lines:
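HepG2, 24 hr dosing, 0.39–200 uM, 0.5% DMSO final. Formaldehyde-fixed, Triton-permeabilised, anti-phospho-histone H3 plus Hoechst. ArrayScan imaging at 20x; bidirectional fit vs DMSO baseline.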

The nature of experiment [12]: APR_HepG2_MitoMembPot_24hr: Apredica 24-hour HepG2 Assay for Mitochondrial Membrane Potential (AID 2282911). As to conditions: imaging, actives raise or lower the signal. In a few lines:
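Mitochondrial membrane potential imaged via MitoTracker Red CMXRos (250 nM, 30 min pre-fixation) in fixed HepG2 cells with Hoechst nuclear identification. Ten concentrations 0.39–200 uM, 24 h treatment, 0.5% DMSO; CCCP as positive control.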

Experiment [13] in a line: APR_HepG2_MitoMass_24hr: Apredica 24-hour HepG2 Assay for Mitochondrial Mass (AID 2282912). The note with it: high-content imaging, actives raise or lower the signal. In a few lines: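 Readout: fluorescence of MitoTracker Red CMXRos (250 nM, added 30 min pre-fixation) in fixed HepG2 cells imaged by HCS. Exposure lasted 24 hr at 0.39–200 uM; increases and decreases were both fitted relative to DMSO.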

A short description of experiment [14]: APR_HepG2_p53Act_24hr: Apredica 24-hour HepG2 Assay for p53 Activation (AID 2282913).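 Further: p53 protein immunofluorescence averaged per cell in HepG2 with Hoechst nuclei.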 The note with it: high-content imaging, actives raise or lower the signal. In a few lines:
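Fluorescence imaging of formaldehyde-fixed HepG2 cells labelled for p53 and with Hoechst, 24 h after dosing (0.39–200 uM, duplicate wells, 0.5% v/v DMSO). Signal fitted in both directions relative to DMSO.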

A short description of experiment [15]: APR_HepG2_CellCycleArrest_72hr: Apredica 72-hour HepG2 Assay for Cell Cycle Arrest (AID 2282914). As to conditions: high-content imaging, actives raise or lower the signal. Summed up: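 Read-out: nuclear DNA content from Hoechst 33342 high-content imaging (20x, six fields/well) after 3.7% formaldehyde fixation, fitted bidirectionally against DMSO. Treatment was 72 h in HepG2, ten concentrations 0.39–200 uM, duplicate, 0.5% DMSO.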

Experiment [16] can be described thus: APR_HepG2_CellLoss_72hr: Apredica 72-hour HepG2 Assay for Cell Loss (AID 2282915). As to conditions: high-content imaging. Summed up: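 HepG2 cells exposed 72 h to compound at 0.39–200 uM (10 concentrations, duplicate) in 0.5% DMSO. Fixed with 3.7% formaldehyde and Hoechst 33342-stained. Imaged at 20x; nuclear count gives cell number, fitted bidirectionally versus DMSO.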

Experiment [17] is described as follows: APR_HepG2_MitoMass_1hr: Apredica 1-hour HepG2 Assay for Mitochondrial Mass (AID 2282674). As to conditions: high-content imaging, actives raise or lower the signal. Summed up: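 Mitochondrial mass is taken from MitoTracker Red CMXRos (250 nM, 30 min, pre-fixation) fluorescence imaged at 20x in HepG2 cells. Exposure lasted 1 hr across ten concentrations, 0.39 to 200 uM, 0.5% DMSO; DMSO baseline, bidirectional fitting.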

Experiment [18] is described as follows: APR_HepG2_NuclearSize_1hr: Apredica 1-hour HepG2 Assay for Nuclear Size (AID 2282670). As to conditions: high-content imaging, actives raise or lower the signal. Summed up:
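Nuclear size measured by high-content imaging of Hoechst 33342 nuclear stain after formaldehyde fixation; human HepG2 line exposed 1 hr to compounds at 0.39–200 uM in 0.5% DMSO, with bidirectional curve fitting relative to DMSO.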

A short description of experiment [19]: APR_HepG2_p53Act_1hr: Apredica 1-hour HepG2 Assay for p53 Activation (AID 2282671). The note with it: high-content imaging, actives raise or lower the signal. Summed up:
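After 1 h exposure (0.39–200 uM, 0.5% DMSO final, duplicates), fixed HepG2 cells were labelled with anti-p53 antibody plus Hoechst nuclear stain. Fluorescence quantified by automated 20x imaging; changes fitted in both directions against DMSO.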

A short description of experiment [20]: APR_HepG2_MitoticArrest_1hr: Apredica 1-hour HepG2 Assay for Mitotic Arrest (AID 2282672). The note with it: high-content imaging, actives raise or lower the signal. Summed up: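 Ten-point concentration series (0.39 to 200 uM, duplicates, 0.5% v/v DMSO) applied to human HepG2 liver cells for 1 hr. High-content imaging of phospho-histone H3 and Hoechst-stained nuclei after fixation and permeabilization; DMSO-normalised bidirectional fit.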

Regarding `CCC(=NOC/C=C/Cl)C1=C(O)CC(C2CCOCC2)CC1=O` (configuration not stated), the call in [1], in experiment [2], in [3], in [4], in experiment [5] and in experiment [6] was inactive. Moreover, the call in [7], in [8], in experiment [9], in [10], in experiment [11] and in experiment [12] was inactive. In addition, the compound was called inactive in experiment [13], in [14], in experiment [15] and in experiment [16].
As to `CNC(=O)ON=C(SC)C(=O)N(C)C`, the call in experiment [1], in experiment [2], in experiment [3], in [17], in experiment [5] and in [6] was inactive. Also, the compound was called inactive in [7], in [8], in experiment [9], in experiment [10], in experiment [11] and in experiment [12]. Also, the outcome in experiment [13], in [14] and in experiment [15] was inactive. Further, the AC50 – broadly, the concentration giving half of the maximal activity seen – in experiment [16] is 100 µM (active).
Take `C[N+]1(C)CCCCC1`: the result in experiment [1], in experiment [2], in [3], in [18], in experiment [19] and in [17] was inactive. Further, the compound was classed as inactive in experiment [5], in experiment [6], in [7], in experiment [8], in [9] and in [10]. The compound was called inactive in experiment [11], in experiment [12], in [13], in experiment [14], in [15] and in [16].
As to `CC(C)=CC1C(C(=O)OCN2C(=O)C3=C(CCCC3)C2=O)C1(C)C` (configuration not stated), the compound was classed as inactive in experiment [1], in experiment [2], in experiment [3], in experiment [20], in [4] and in experiment [5]. Moreover, the result in [6], in [7], in experiment [8], in [11], in experiment [12] and in experiment [13] was inactive. In addition, the compound was classed as inactive in experiment [14] and in experiment [15]. In addition, the AC50 in [9] is 109 µM (active); in [10], 105 µM (active); in experiment [16] it was 100 µM (active).
In the case of `Cc1cc(C2CC2)nc(Nc2ccccc2)n1`, the outcome in experiment [1], in experiment [2], in experiment [3], in experiment [18], in [17] and in experiment [6] was inactive. Also, the call in experiment [7], in [8], in experiment [11], in [12], in experiment [13] and in experiment [14] was inactive. Besides, the call in experiment [15] was inactive. In addition, the concentration at half-maximal activity (AC50) was 29.2 µM (active) in [5], 60.5 µM (active) in experiment [9], 98.6 µM (active) in experiment [10] and 75.7 µM (active) in experiment [16].
Turning to `C[Si](Cn1cncn1)(c1ccc(F)cc1)c1ccc(F)cc1`, the result in [1], in [2], in [18], in experiment [4], in experiment [5] and in experiment [6] was inactive. Moreover, the call in [7], in experiment [8], in experiment [9], in experiment [10], in experiment [11] and in experiment [12] was inactive. Also, the compound was called inactive in experiment [13], in experiment [14] and in experiment [15]. The AC50 in experiment [16] was 57.8 µM (active).
Regarding `N#CSCSC#N`, the outcome in experiment [1], in [2], in experiment [18], in experiment [17], in [5] and in experiment [6] was inactive. In addition, the compound was called inactive in [7], in experiment [8], in experiment [10], in experiment [11], in experiment [12] and in [13]. The compound was called inactive in experiment [14], in experiment [15] and in experiment [16]. Moreover, the AC50 in experiment [9] was 13.6 µM (active).
As for `C#CCC1=C(C)C(OC(=O)C2C(C=C(C)C)C2(C)C)CC1=O` (configuration not stated), the result in experiment [1], in experiment [2], in experiment [18], in experiment [20], in [5] and in [7] was inactive. Moreover, the result in experiment [8], in experiment [10], in experiment [11], in experiment [12], in [13] and in experiment [14] was inactive. The compound was called inactive in experiment [16]. Also, the figures for the half-maximal activity concentration (AC50) in [6], in [9] and in experiment [15] were 151 µM (active), 89.4 µM (active) and 104 µM (active), respectively.

The values are drawn from PubChem BioAssay (EPA / NIEHS).
